Out of some 340,000 compounds screened, about 280 (0.082%) were called active. This is one part of a sample in which actives are shown more often than they occur. Values without a mark were called inactive. Rule as the data show it: active = inhibition mostly above about 23% (no sharp cut-off); inactive = mostly below about 18%.

As a reminder, the inhibition is the drop in the measured response relative to a control, in per cent.

Sequence of 5-hydroxytryptamine receptor 5A (Homo sapiens) (P47898 whole entry, looked up): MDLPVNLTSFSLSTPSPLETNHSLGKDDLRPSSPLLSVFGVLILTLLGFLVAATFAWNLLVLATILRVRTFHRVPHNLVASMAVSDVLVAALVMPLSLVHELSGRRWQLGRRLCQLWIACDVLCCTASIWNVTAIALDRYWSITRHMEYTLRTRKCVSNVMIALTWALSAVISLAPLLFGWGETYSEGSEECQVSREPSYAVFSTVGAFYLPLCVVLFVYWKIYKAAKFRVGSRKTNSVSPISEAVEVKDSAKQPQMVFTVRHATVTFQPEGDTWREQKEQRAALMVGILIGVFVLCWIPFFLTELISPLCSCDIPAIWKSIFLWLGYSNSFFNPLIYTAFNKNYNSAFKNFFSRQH

The assay has as its target 5-hydroxytryptamine receptor 5A (Homo sapiens) (UniProt P47898). The experiment in a line: inverse agonism at human 5-HT5A receptor – cell-based, luminescence, full-deck HTS, counter-screen for OPRM1-OPRD1 heterodimer inverse agonist project, primary screen (AID 504634).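 Also: 0% = cells with DMSO and 100% = no-cell wells with DMSO.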 As to conditions: HTR5A cell line, at 9.3 µM, stronger effect = higher value. For orientation: A counterscreen serves to expose hits that act by an unwanted route or on another target.
On to `CC(=O)OC1C2(CC3N4C(=O)C5(CO)SSC4(CC31O)C(=O)N5C)OC(C)C(C)(C)C2=O` (stereo not given), for which the inhibition was 97.6% (active). As for `C[C@]12CCC3C(CC[C@H]4[C@H](O)[C@H](O)CC[C@]34C)C1CC[C@@H]2O` (stereo not given in full), the figure is -10.8%. As for `COC(=O)C1=C(c2cc3ccccc3s2)C[C@@H]2CC[C@H]1N2C(=O)NC(C)C`, the figure is 5.09%.

On to `c1ccc(C2NCc3ccccc3-n3cccc32)cc1` (stereo not given), for which the inhibition is -5.59%.

For the compound `COC1C(O)C(C)OC(OC2CCC3(C=O)C(CCC4C3CCC3(C)C(C5=CC(=O)OC5)CCC43O)C2)C1O` (stereo not given), the inhibition is -11%.
